Reference: PubChem BioAssay (NCI)
This is part of a sample that, as a whole, favours compounds with a hit. Of some 83,000 tested, about 20% had one in any assay.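 Plates (96-well) were seeded with cells, treated with compound at one concentration, and incubated for 48 hours before percent growth was determined.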 Active and inactive are the calls of the source. Rule for the calls: active = growth percent below 10; inactive = the rest.

Each compound was assayed on SR leukemia (assay: NCI-60 one-dose screen, 48 h (100 = growth as untreated, 0 = no growth, -100 = all killed)). Settings: 10 µM.

| Compound | growth |
| --- | --- |
| N#Cc1ccc(C(=O)CSc2nccc(Nc3ccc(C(=O)O)cc3)n2)cc1 | 106% (inactive) |
| O=C(CNc1nnc(-c2cccnc2SCc2ccccc2)s1)Nc1nc(Cl)cc(Cl)n1 | 98.5% (inactive) |
| COc1ccc(N(C)c2ncnc3occ(C)c23)cc1 | -36.1% (active) |
| COC(=O)C1OC1c1cc([N+](=O)[O-])ccc1OC (centres undefined) | 84.4% (inactive) |
| N#Cc1c(-c2ccc(Cl)cc2)cc(-c2cc(O)ccc2O)nc1N | 21.7% (inactive) |
| CN(C)CCN(Cc1ccccc1)c1ccc2ccccc2n1 | 98.6% (inactive) |
| COC(=O)c1c[nH]c2cc(OC(C)C)c(OC(C)C)cc2c1=O | 97% (inactive) |
| C=C/C(C)=C/C[C@]1(C)[C@H](C)[C@@H](OC(=O)CCC)[C@H](O)[C@@]23C(=C[C@H](OC)C[C@@H]12)[C@@H](OC(=O)CCC)O[C@H]3OC(C)=O | -20.2% (active) |
| O=C(Nc1cc([N+](=O)[O-])c2[nH]c(=O)c3ccccc3c2c1)C(F)(F)F | 52.3% (inactive) |
| Nc1nc(Cl)nc2c1ncn2C1O[C@H](CO)[C@@H](O)[C@@H]1F (some centres undefined) | 7.7% (active) |
| C#CC(C)(O)[C@@H]1C[C@H](CC(=O)O)C1(C)C (some centres undefined) | 88.9% (inactive) |
| COc1ccc(-c2nn(-c3cccc(Cl)c3)cc2/C=C2\NC(=S)N(c3ccc(Cl)cc3)C2=O)cc1 | -69.6% (active) |
| COc1ccc2c(c1)OC(N)=C(C#N)C2c1cc(OC)c(OC)c(OC)c1 (centres undefined) | 4.02% (active) |
| IC(I)I | 122% (inactive) |
